AHR activator: activators of human aryl hydrocarbon receptor | P35869 | AHR-responsive luciferase reporter cells, luminescence | activation, % at 5 µM | 2.5% of 320,000 active; in the data active = activation above about 47%;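 also: 0% = vehicle wells and 100% = reference agonist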
DAX1 inh: inhibits human nuclear receptor DAX1 | P51843 | HEK293 Gal4-DAX1 luciferase reporter, luminescence | inhibition, % at 6.75 µM | 0.99% of 340,000 active | AID 504766;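 active = inhibition above the mean over all tested compounds plus 3 SD, cut at about 4.2% in these data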;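 also: 0% = DAX1-transfected cells with DMSO and 100% = empty-vector control cells with DMSO; inhibition shows as a rise in luminescence from relieved DAX1 repression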
Target sequence (P51843 207-470 limits assumed): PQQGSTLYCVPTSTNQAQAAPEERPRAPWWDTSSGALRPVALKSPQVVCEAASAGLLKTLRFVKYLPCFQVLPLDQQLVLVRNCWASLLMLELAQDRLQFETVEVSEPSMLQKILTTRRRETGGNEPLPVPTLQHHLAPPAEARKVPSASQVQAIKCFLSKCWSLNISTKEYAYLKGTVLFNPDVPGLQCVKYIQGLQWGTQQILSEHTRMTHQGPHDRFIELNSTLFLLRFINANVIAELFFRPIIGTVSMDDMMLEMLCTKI
HSF1 activator: increases HSF-1 driven luciferase reporter signal. activation, % at 9 µM. AID 504408. NIH3T3-HGL HSF-1 luciferase reporter, MG132, 8 h; 100% = twice DMSO control signal. 1.7% of 300,000 active;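 active = mean replicate activation of at least 50% with a set share of replicates each reaching 50%; inconclusive = only one of those two conditions met; inactive = mean below 50% and too few replicates reaching it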;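 also: 0% = median of the neutral control wells and 100% = twice that signal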
GAA850 FXN act: increases GAA850 frataxin promoter reporter activity; activation, % at 6 µM; HEK293 lucGAA850 FXN promoter luciferase reporter, 24 h; percent of 10 µM SAHA response; AID 540364; 0.56% of 360,000 active;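 active = activation above the average of all compounds screened plus 3 SD, cutoff fixed separately per campaign, cut at about 7.5% in these data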;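 also: 0% = DMSO wells and 100% = 10 µM SAHA wells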
HSF1 inhib: HSF1 inhibition; NIH3T3-HGL HSE-luciferase, MG132-induced, luminescence 8 h; active compounds read low; activity change, negative = inhibition, % at 7.5 µM (by protocol); 0.77% of 300,000 active; AID 2098;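 active = more than half of replicate wells show activity change below -50%, luminescence cut by over half; inconclusive = some wells, but at most half, below -50%; inactive = no replicate well below -50%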;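 also: luciferase reports HSF-1 transcriptional activity via heat shock element; 0% = median of DMSO wells and -100% = zero luminescence signal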
Active calls of the source: *; ? = inconclusive; . = not tested or not shown. Rows were chosen to be rich in hits. Some 5.4% of all compounds tested hit in one or more screens of this group.

SMILES	AHR activator	DAX1 inh	HSF1 activator	GAA850 FXN act	HSF1 inhib
Cc1cccc2sc(NC(=O)[C@H](C)N3C(=O)C4CC=CCC4C3=O)nc12 (some centres undefined)	17.7	0.4	-68.0	-0.9	-55.6*
Cc1c(C(=O)N2CCN(C)CC2)oc2ccc(Br)cc12	5.0	5.0*	17.8	5.5	9.0
Cc1ccc(C(=O)N(C)Cc2ccc(N3CCOCC3)cc2)cc1S(=O)(=O)NCc1ccccc1	3.0	-0.3	.	1.9	.
CCCCN(C)C(=O)Cn1c(=O)oc2cc(S(=O)(=O)N3CC(C)CC(C)C3)ccc21 (centres undefined)	-0.3	5.7*	-0.4	1.2	4.0
COc1ccc(N(C(C)C(=O)N/N=C/c2ccc(OCC(C)C)cc2)S(C)(=O)=O)cc1 (centres undefined)	3.7	0.5	-3.2	1.5	-7.4
COc1cccc(NC(=O)COC(=O)c2sccc2C)c1	-0.2	6.2*	.	3.6	.
O=C1OC(Nc2nc(-c3ccc(F)cc3)cs2)c2ccccc21 (centres undefined)	.	-0.2	4.4	2.0	0.8
COc1ccccc1-c1nc(SCc2ccccn2)n[nH]1	28.4	4.9*	24.7	4.9	15.9
CCOC(=O)c1c(-c2ccccc2)n(C)c2ccc(O)cc12	9.0	-1.4	-54.6	1.2	-57.4*
CC(C)c1ccc(-n2nc3ccc(N)cc3n2)cc1	58.0*	0.5	0.5	1.3	-3.9
CCOC(=O)N1CCC2(CC1)C(C#N)=C(N)Oc1c2sc2nc(C)cc(C)c12	10.6	-0.5	8.6	-1.6	5.0
COc1ccc(/C=N/NC(=O)CCn2nnc3ccccc32)cc1	2.4	-0.9	-5.7	0.1	-3.9
NC(=O)c1ccccc1N/C=C/C(=O)c1ccc(Cl)cc1Cl	.	-1.0	66.4*	3.6	19.7
Cc1[nH]c2ccccc2c1/C=N/NC(=O)c1cc(-c2ccccc2)n[nH]1	59.4*	.	6.4	0.6	-6.6
CCC1Oc2ccccc2N(CC(=O)NC2CCCCC2)C1=O (centres undefined)	0.6	0.9	13.8	-0.9	8.2
COc1ccc(C(=O)Nc2ccc3c(c2)nc(CN2CCCC2)n3C)cc1	4.5	0.2	-87.9	0.2	-85.6*
CCc1ccccc1N(C(=O)c1snc(C(N)=O)c1N)C(C(=O)NCC1CCCO1)c1c[nH]c2ccccc12 (centres undefined)	41.3	0.5	-27.2	-2.2	-6.1
Cn1c(CNc2ccc(F)cc2)nc2ccccc21	.	2.9	26.5	6.8	31.0
CCc1noc(C)c1C(=O)N1CCN(S(=O)(=O)c2ccc(Cl)s2)CC1	2.5	1.6	-1.1	0.6	4.1
O=C(Nc1ccc2c(c1)CCC2)c1cccc(OC(F)F)c1	2.5	.	81.9*	2.6	48.3
Cc1ccc(-c2cc(C(=O)Nc3cccnc3)[nH]n2)c(O)c1C	6.7	5.7*	-1.6	0.0	5.9
CCOc1ccc(CN(C)C(=O)CNC(=O)c2ccc(Br)o2)cc1OC	1.5	-0.9	-7.1	0.6	-10.5
O=C(COC(=O)CC1CCCCC1)Nc1c(Cl)cccc1Cl	-0.5	0.4	.	0.9	.
Fc1ccccc1CSc1nnc(-c2cnccn2)n1Cc1ccco1	6.3	-0.9	67.3*	4.8	49.1
CCN(CC)C(=O)COc1ccc(C=O)cc1OC	1.3	1.5	75.4*	1.1	38.4
SMILES	AHR activator	DAX1 inh	HSF1 activator	GAA850 FXN act	HSF1 inhib
O=C1c2cccc3c([N+](=O)[O-])ccc(c23)C(=O)N1O	6.6	0.7	51.8*	-0.4	28.5
COc1ccccc1C(=O)Nc1cccc(NC(C)=O)c1	13.0	-0.6	-23.2	-1.9	-3.3
COc1cccc(-n2c(=O)n(Cc3ccccc3)c(=O)c3[nH]cnc32)c1	0.7	0.9	7.8	0.8	-6.4
CCc1ccc(NC(=O)CCS(=O)(=O)c2ccc(Br)cc2)cc1	3.0	-0.9	5.9	1.5	2.1
CCOc1ccc(OCC(=O)OCC(=O)NNC(=O)c2ccc([N+](=O)[O-])cc2)cc1	0.0	-0.7	-0.2	-0.3	-7.4
COCCN1Cc2cccc(C(=O)Nc3cccc(C)c3C)c2C1=O	3.3	0.5	-7.8	-0.7	2.6
CCOC(=O)c1sc(NC(=O)c2ccc(=O)[nH]c2)nc1C	9.4	6.1*	12.1	-1.1	3.4
COc1cc2[nH]c(C(=O)N(C)Cc3ccccc3)cc2c(OC)c1OC	6.5	-1.3	-7.1	-1.4	1.2
CCCNC(=O)C1(C)CCCN(C(=O)c2cccnc2Oc2ccccc2)C1 (centres undefined)	.	.	.	0.5	.
COc1ccc(-c2csc(Nc3ncccc3C)n2)cc1	36.9	2.7	?	2.9	21.9
COc1ccccc1N(/N=C1\Sc2ccccc2C1=O)C(C)=O	39.4	0.2	-67.6	-6.4	-67.8*

Source: PubChem BioAssay (several laboratories)
